# Compounds without any hit were thinned out: in the full panel of roughly 83,000, 20% have a hit.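 For each line, cells grew in 96-well plates with the test compound present at a single concentration for 48 hours.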 Unmarked numbers belong to inactive results. The source made the active and inactive calls. Rule for the calls: active = growth percent below 10; inactive = the rest.
# Key:
# Assay in all cases: NCI-60 one-dose screen, 48 h (100 = growth as untreated, 0 = no growth, -100 = all killed)
# Conditions in all cases: 10 µM unless noted
# NCI-H23 lung = test system: NCI-H23 lung
# NCI-H226 lung = test system: NCI-H226 lung
# NCI-H322M lung = test system: NCI-H322M lung
# HOP-62 NSCLC = test system: HOP-62 NSCLC
# NCI-H460 lung = test system: NCI-H460 lung
# HOP-92 NSCLC = test system: HOP-92 NSCLC
# NCI-H522 lung = test system: NCI-H522 lung
# A549/ATCC NSCLC = test system: A549/ATCC NSCLC
# 786-0 renal = test system: 786-0 renal
# COLO 205 colon = test system: COLO 205 colon
# DU-145 prostate = test system: DU-145 prostate
# K-562 leukemia = test system: K-562 leukemia
# MALME-3M melanoma = test system: MALME-3M melanoma
# MDA-MB-231 breast = test system: MDA-MB-231 breast
# RXF 393 renal = test system: RXF 393 renal
# SF-268 CNS = test system: SF-268 CNS
# SF-295 CNS = test system: SF-295 CNS
# SF-539 CNS = test system: SF-539 CNS
# UACC-257 melanoma = test system: UACC-257 melanoma
# M14 melanoma = test system: M14 melanoma
SMILES,growth (NCI-H23 lung),growth (NCI-H226 lung),growth (NCI-H322M lung),growth (HOP-62 NSCLC),growth (NCI-H460 lung),growth (HOP-92 NSCLC),growth (NCI-H522 lung),growth (A549/ATCC NSCLC),growth (786-0 renal),growth (COLO 205 colon),growth (DU-145 prostate),growth (K-562 leukemia),growth (MALME-3M melanoma),growth (MDA-MB-231 breast),growth (RXF 393 renal),growth (SF-268 CNS),growth (SF-295 CNS),growth (SF-539 CNS),growth (UACC-257 melanoma),growth (M14 melanoma)
COc1cc2ncn3c(=O)c4c5c(sc4nc3c2cc1OC)CCCCC5,89.3%,74.5%,90.9%,91%,99.5%,81.9%,99.9%,104%,106%,98%,111%,97.3%,93.7%,91.7%,105%,93.7%,105%,100%,105%,106%
OC[C@@H](O)C(O[C@@H]1O[C@H](CO)[C@H](O)[C@H](O)[C@H]1O)[C@H](O)[C@@H](O)CO (stereo not given in full),98.3%,103%,96%,96.7%,108%,82.1%,95.7%,110%,106%,110%,111%,104%,97.6%,97.3%,108%,109%,96.1%,101%,106%,99.9%
COc1ccc(Cl)cc1NC(=O)c1cc2c(n1C)-c1nc(NC(=O)C(C)C)sc1CC2,89.4%,61.3%,99.1%,85.7%,94%,91%,49.9%,71.5%,88.1%,96.8%,83.5%,79.8%,99.3%,30.5%,101%,71.2%,92.5%,-27.9% (active),88%,84.8%
COc1ccc(OCC(O)CN2CCN(c3ccc(Cl)cc3)CC2)cc1 (stereo not given),228%,86.3%,89.6%,103%,93.4%,97.9%,74.3%,93.2%,151%,95.7%,112%,105%,106%,88.1%,98%,105%,92.1%,95.5%,81.9%,102%
Cc1cc(O[C@@H]2O[C@@H](C)[C@H](O)[C@@H](O)[C@H]2O)c2c3c(c(O[C@@H]4O[C@@H](C)[C@H](O)[C@@H](O)[C@H]4O)cc2c1)C(=O)c1c(O)cccc1C3=O,95.4%,52.1%,95.4%,77.4%,84.8%,76.1%,64.8%,76.8%,24.4%,94.5%,98%,79.6%,107%,86.3%,29.6%,56.3%,79%,92.5%,87.2%,82.6%
C#C[C@H](O)/C=C/CCCCCCC#C[C@H](O)CC[C@@H](O)C#CCCCCCC/C=C/[C@@H](O)C#C,51%,116%,96.3%,85.3%,97.4%,11.9%,-72.7% (active),91.1%,64.6%,79.8%,95.7%,11.7%,-32.9% (active),63.1%,104%,85.1%,87.4%,75.9%,101%,93.1%
O=C(CSc1nnc(-c2ccc(Cl)cc2)o1)Nc1ccc(C(=O)/C=C/c2ccccc2)cc1,93.3%,107%,90.5%,107%,97.7%,106%,86.7%,96%,97.8%,116%,101%,99.3%,106%,99.1%,112%,103%,105%,106%,101%,96%
O=C(NNC(=O)c1ccc([N+](=O)[O-])cc1)c1ccc([N+](=O)[O-])cc1,94.8%,99.3%,120%,90.8%,105%,106%,84%,99.3%,95%,115%,113%,93.6%,112%,117%,111%,101%,94.2%,91.4%,111%,95.4%
CC1OC(n2c3ccccc3c3c4c(c5c6ccccc6[nH]c5c32)C(=O)N(CCN[C@@H]2CCC[C@H]2N)C4=O)CC(O)C1O (stereo not given in full),13.2%,17.4%,25.4%,5.12% (active),-62% (active),72%,-9.89% (active),14.1%,32.2%,1.5% (active),31.8%,1.43% (active),24.9%,16.4%,33.7%,30.6%,8.14% (active),17.8%,29.8%,18.7%
CC(C)[C@@H]1NC(=O)[C@]2(C)CSC(=N2)c2ccnc(c2)CNC(=O)C[C@@H](/C=C/CCS)OC1=O,12.6%,11.8%,4.39% (active),6.46% (active),9.2% (active),-16.5% (active),-18.4% (active),-1.52% (active),6.38% (active),-70.3% (active),10.5%,6.95% (active),14.6%,11.5%,-61.7% (active),13%,-1.44% (active),17.2%,-25% (active),8.55% (active)
Nc1nccc2c1ccn2-c1ccc(NC(=O)Nc2cccc(C(F)(F)F)c2)cc1,90%,81.9%,98.2%,94.2%,90.8%,57.4%,87.2%,91.3%,110%,92.1%,96.7%,81.5%,99.3%,72.9%,97.8%,96.3%,78.2%,86.1%,113%,91.5%
O=C(Nc1ccc(-n2cc(-c3ccncc3)c(-c3ccc(O)c(Cl)c3)n2)cc1)Nc1cccc(Cl)c1Cl,66%,73.7%,79.7%,87.6%,43%,16.5%,66.1%,38.9%,58.3%,39.1%,66.4%,39.6%,67.4%,27%,-8.38% (active),82%,37.6%,18.5%,90.7%,46.9%
CCC1S/C(=N\N=C(/C)c2cccs2)N(c2ccccc2)C1=O (stereo not given),101%,136%,109%,65.4%,112%,85.1%,82.2%,89.5%,86.2%,114%,123%,110%,181%,97.7%,97.3%,89.3%,123%,124%,97.5%,141%
C[C@H]1C=C(C[C@@H](O)CC#CC#CCCCCC[C@@H](O)[C@H]2CCC(=O)O2)C(=O)O1,99.9%,98.6%,114%,94.5%,118%,99.9%,78.7%,111%,190%,115%,109%,86.3%,105%,96.4%,103%,110%,106%,93.1%,91.8%,137%
C=CCOc1ccc(/C(Cl)=N/N=C(\Cl)c2cc(OC)c(OC)c(OC)c2)cc1,64.9%,81.8%,97.4%,79.7%,48%,65.1%,37.9%,59.5%,98.1%,72.2%,70%,69.4%,90.9%,82.4%,58.7%,85.5%,87.9%,88.8%,53.3%,73.4%
